Test results: the supplement of paper PMC3334620
The full ranking holds about 33,000 sequences; the median of “E-score (-0.5 to 0.5)” is about -0.013, and the highest 2% start at about 0.3. This is one part of a sample in which the highest values are shown more often than they occur.

Molecular target: T1, Msn1 (UniProt P22148)
T1 sequence: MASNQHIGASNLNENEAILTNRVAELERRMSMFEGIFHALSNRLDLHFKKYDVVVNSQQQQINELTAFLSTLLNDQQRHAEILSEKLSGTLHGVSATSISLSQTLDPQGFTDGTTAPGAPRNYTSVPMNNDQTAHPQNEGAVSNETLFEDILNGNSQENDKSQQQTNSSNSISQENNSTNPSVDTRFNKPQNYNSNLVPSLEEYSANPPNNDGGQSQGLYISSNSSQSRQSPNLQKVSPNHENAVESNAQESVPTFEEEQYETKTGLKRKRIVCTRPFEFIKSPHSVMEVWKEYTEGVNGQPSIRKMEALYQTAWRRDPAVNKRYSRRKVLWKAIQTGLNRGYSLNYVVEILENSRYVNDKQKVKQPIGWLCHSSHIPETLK
Test: PBM E-score (8-mer binding enrichment) (E-score (-0.5 to 0.5)); higher = stronger / more preferred TF binding
Settings: protein concentration: 200 nM; construct: GST-full length
In short: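 The E-score, a modified Wilcoxon-Mann-Whitney statistic, was computed by the Universal PBM Analysis Suite for every ungapped eight-base word pooled with its reverse complement. Scans behind it were normalised with masliner after bound GST-tagged yeast transcription factors were detected with fluorescent anti-GST. The proteins, at about 100-200 nM, had been applied to universal all-10-mer Agilent arrays made double-stranded by primer extension.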

Sequence | PBM E-score
GCATTTGA | 0.051
AGCTTAAT | -0.00074
AGGAAACT | 0.025
GGACTTAC | 0.273
AAATATAC | 0.0952
CAGATGTA | -0.0817
CGTGGCAC | 0.0166
TCAGACCA | -0.0852
TCGACAAA | 0.378
ATATTGCC | 0.0437
AGTCGCTA | -0.0278
AATTGTCA | 0.359
CGTGTCCC | 0.437
GGATTTCA | 0.0863
GCCTTTCC | -0.0629
GGTGACAA | 0.322
CCCAGCAC | -0.148
TCCGACAA | 0.372
ACCAACAG | -0.127
CGGACAAC | 0.369
CTGTCACA | 0.0788
CGGACCGA | 0.165

Sequence | PBM E-score
TCCGGACA | 0.453
ACAGTACA | 0.189
CAGACACA | 0.28
AATCCTTC | -0.0471
GACAAAAA | 0.466
CGCAGACG | 0.0312
CCTGCTAC | 0.017
ACAATGTA | 0.156
AGCGGCAG | -0.149
GACATGCC | 0.337
GTTGGAAA | 0.165
GTTTAAAA | 0.0898
CCCAGACC | -0.348
AACATGAC | 0.0901
GGGAAAAA | 0.185
AAGCGCTC | -0.0777
CGCTCTGC | -0.112
CAAGACAA | 0.367
CGTTTCAG | 0.176
AATGCGTG | 0.0114
CCCTAGTA | -0.0771
GACGGACA | 0.386

Sequence | PBM E-score
ACATTTAA | 0.324
GAAGGTGA | -0.0331
CGGTGTCA | 0.0418
CGCATACG | -0.0304
GCGGGGCA | -0.147
TAGGCAAA | 0.0155
TAACATAA | 0.214
ACATGTGC | 0.0743
TCACTAGA | 0.0764
ACGGCCGT | -0.204
ACAAACGA | 0.331
CAAGATCC | 0.0979
CCATTTCA | -0.106
AGCACATC | -0.0251
AACGACAA | 0.262
CAGACAGA | 0.0672
CGTGTCTC | 0.26
CTACTAGA | -0.0895
CTGTCGTA | -0.0467
ACTTCCCT | -0.185
GTCTGTGA | 0.0908
GCCTAGTA | -0.087

Sequence | PBM E-score
GAAAGACA | 0.227
ATAATGTA | 0.139
AAGACACT | 0.163
CGACATTA | 0.386
ATGGACGC | 0.122
ACTTGTCG | 0.297
AGACAACA | 0.248
GCGGACAA | 0.44
TGTCTAAA | 0.38
CTCTGATA | 0.112
CACCATAG | -0.153
TCTGACAA | 0.198
CAGCTAGC | -0.19
CAAGGACG | 0.148
ACATTTGG | 0.177
ATTCGGCC | 0.0205
CGTTGTCC | 0.413
GCTAGACA | 0.212
GATATGTA | 0.12
CCTCGAAG | 0.0737
AACCCGTT | -0.0539
CACCCGTG | -0.213

Sequence | PBM E-score
AACCGACC | -0.0206
ACGGACAA | 0.474
ATGTGTCA | 0.217
AATATGTA | 0.335
CACATACA | 0.0971
GCGTGTCA | 0.136
GCATGTCC | 0.459
GGAAAGAC | -0.0443
TAGGTAGA | 0.0723
CCACGACA | 0.179
TCATGTCA | 0.252
CGATTGAC | 0.151
AGATGTCC | 0.477
TCACCCCA | 0.108
CGCTATGC | -0.215
CGTGTCCA | 0.424
ATGAGACG | -0.109
CATAGTAG | 0.0607
ACGGTCAT | 0.0534
ATTAGTCG | 0.16
GTGAGAAA | 0.124
